Screens: PubChem BioAssay, National Center for Advancing Translational Sciences (NCATS)
KDM5B inhibitor – Primary screen for KDM5B Histone Demethylases FDH-coupled qHTS; 220,000 tested, 2.6% active; KDM5B demethylase, FDH-coupled NADH fluorescence (FDH is formaldehyde dehydrogenase); Lysine-specific demethylase 5B (Homo sapiens), Q9UGL1; Potency, µM (highest dose often 57.7 µM), hits mostly inhibitors; active means well fitted inhibition curve with a large enough effect; inconclusive means small, poorly fitted or top-dose-only effect; inactive means no such curve, though single readings can be large or run the other way; further: potency means the concentration at half of the fitted maximal effect; 0% is about no effect; nearly all actives have a fitted effect of over 70% in size
Target sequence (Q9UGL1 whole entry, looked up): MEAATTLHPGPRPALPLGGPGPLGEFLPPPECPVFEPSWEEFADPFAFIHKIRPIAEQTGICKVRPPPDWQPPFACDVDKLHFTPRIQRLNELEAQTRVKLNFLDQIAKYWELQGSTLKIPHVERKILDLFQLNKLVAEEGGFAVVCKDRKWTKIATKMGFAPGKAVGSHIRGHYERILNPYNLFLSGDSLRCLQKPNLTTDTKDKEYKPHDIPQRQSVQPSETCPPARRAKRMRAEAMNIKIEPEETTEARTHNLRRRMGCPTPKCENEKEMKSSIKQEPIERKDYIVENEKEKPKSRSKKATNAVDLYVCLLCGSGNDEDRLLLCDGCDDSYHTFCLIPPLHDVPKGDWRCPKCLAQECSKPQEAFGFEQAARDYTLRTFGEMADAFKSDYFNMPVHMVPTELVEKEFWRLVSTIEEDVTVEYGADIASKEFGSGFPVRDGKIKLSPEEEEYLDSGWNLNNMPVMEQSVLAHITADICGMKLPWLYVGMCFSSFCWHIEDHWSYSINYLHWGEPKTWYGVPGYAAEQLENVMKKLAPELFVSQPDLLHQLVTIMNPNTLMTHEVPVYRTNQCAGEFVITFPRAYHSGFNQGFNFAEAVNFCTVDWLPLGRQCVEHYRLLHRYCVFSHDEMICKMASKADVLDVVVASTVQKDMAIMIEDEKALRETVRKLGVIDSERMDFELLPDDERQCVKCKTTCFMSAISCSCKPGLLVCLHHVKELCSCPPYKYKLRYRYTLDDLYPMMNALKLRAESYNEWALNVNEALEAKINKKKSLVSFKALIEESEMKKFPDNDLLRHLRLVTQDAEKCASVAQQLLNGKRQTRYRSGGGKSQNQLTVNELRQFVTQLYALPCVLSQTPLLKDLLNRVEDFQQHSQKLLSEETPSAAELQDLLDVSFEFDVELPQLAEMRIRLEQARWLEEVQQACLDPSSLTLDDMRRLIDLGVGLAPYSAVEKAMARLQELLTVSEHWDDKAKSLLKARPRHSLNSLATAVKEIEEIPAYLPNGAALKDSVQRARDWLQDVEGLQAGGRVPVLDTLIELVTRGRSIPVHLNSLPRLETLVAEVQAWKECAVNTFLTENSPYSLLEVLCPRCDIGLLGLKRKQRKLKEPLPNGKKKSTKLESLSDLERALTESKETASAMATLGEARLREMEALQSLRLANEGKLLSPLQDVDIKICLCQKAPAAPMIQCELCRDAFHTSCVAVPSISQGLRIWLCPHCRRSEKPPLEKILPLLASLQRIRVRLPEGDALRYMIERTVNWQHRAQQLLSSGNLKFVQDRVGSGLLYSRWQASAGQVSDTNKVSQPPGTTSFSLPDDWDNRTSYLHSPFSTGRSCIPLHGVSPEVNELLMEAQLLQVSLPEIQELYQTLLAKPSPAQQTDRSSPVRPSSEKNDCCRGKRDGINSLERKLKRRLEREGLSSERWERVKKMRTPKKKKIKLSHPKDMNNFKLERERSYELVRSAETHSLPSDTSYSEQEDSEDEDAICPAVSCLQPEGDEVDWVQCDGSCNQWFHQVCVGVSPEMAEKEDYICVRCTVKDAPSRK
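Measured: NADH fluorescence change, 30 min, RT. System: KDM5BΔAP 200 nM final, H3K4me3 peptide, α-KG, Fe(II), ascorbate, NAD⁺ plus FDH, pH 7.5 HEPES. Compounds: titrated, 10 min pre-incubation with enzyme.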
IP6K1 inh – Primary qHTS assay for small molecule inhibitors of Inositol hexaphosphate kinase 1 (IP6K1) | activity change, % (series mostly up to about 58 µM) | Inositol hexakisphosphate kinase 1 (Homo sapiens), Q92551 | 140,000 tested, 0.81% active | IP6K1 kinase, ADP-Glo luminescence, 2 h; stronger effect = lower value; in the data active means activity change below about -25%; further: on the % scale 0 is the no-effect control and ±100 the full control effect
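ADP-Glo luminescence measures ADP made by human IP6K1 during a 2 h RT reaction with ATP/IP6 (mix at 1.3 mM/130 uM); top library doses 57.5 and 19.1 uM final.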
Active calls of the source: *; i = inactive; ? = inconclusive; nt = not tested or not shown. Compounds with a hit are over-represented: about 2.8% of the library has one in this group of screens.

SMILES	KDM5B inhibitor	IP6K1 inh
CCN(CC)S(=O)(=O)c1ccc(NC(=O)Cn2nnc(-c3ccc(F)cc3)n2)cc1	i	nt
CCc1nc2c(c(-c3ccc(O)cc3)n1)CN(Cc1cccc3ccccc13)CC2	i	-5.7
CO[C@H]1[C@H](NC(=O)c2cc3ccccc3[nH]2)c2ccccc2C12CCNCC2	22.4µM*	4.7
Cc1ccc([S+](=O)([O-])N2CC(=O)N(CCc3ccccc3)CC(O)C2)cc1 (stereo not drawn)	nt	16.4
COc1ncccc1-c1nc(-c2c(C)noc2C)cc2cc(C(C)C)oc12	31.6µM*	-8.9
CC1(C(=O)NCc2cnccn2)CCc2cnc(NCc3ccccc3)nc21 (stereo not drawn)	?	7.9
O=C(c1cc2cc(Br)ccc2oc1=O)N1CCCCCC1	i	nt
Cc1nn2c(c1-c1cccnc1N1CCOCC1)N(Cc1ccc3c(c1)CCO3)CCC2	25.1µM*	9.1
CCOc1ccc(NC(=O)c2nc(-c3ccccc3)n(-c3ccc(F)cc3)n2)cc1	i	nt
CCCOc1ccc(-c2nc(C#N)c(N3CCN(C(=O)c4cccs4)CC3)o2)cc1	i	nt
CCOc1ccc2nc(Nc3ncc4c(n3)CCCC4=O)nc(C)c2c1	i	nt
COc1ccc(OC)c(NC(=O)CN(C)S(=O)(=O)c2ccc(C(=O)N3CCOCC3)s2)c1	i	9.7
CC(C)C(=O)Nc1ccc(NC(=O)C(Cl)(Cl)Cl)cc1	i	nt
Cc1noc(C)c1CO[C@@H]1COCC[C@H]1NC(=O)c1cccc(=O)[nH]1	17.8µM*	21.3
CSc1ccc(-c2nc3c([nH]2)CC(C)(C)CNC3=O)cc1	28.2µM*	-3.0
COC(=O)c1ccccc1NC(=O)O[C@@H]1CO[C@H]2[C@@H]1OC[C@@H]2Nc1nccc(-c2ccc3c(c2)OCO3)n1	28.2µM*	0.8
COCCN1Cc2ccc(Nc3ccc(OC)cc3)nc2C(C)(C(=O)NCC2CC2)C1 (stereo not drawn)	i	8.5
O=C(CCc1ncc(-c2ccccc2)o1)Nc1ccncc1	i	nt
COc1ccc(CNC(=O)Cn2c(N3CCc4ccccc4C3)nc(C)cc2=O)cc1	?	23.0
CN(c1ccc(F)cc1)C1CN(C(=O)OC(C)(C)C)C1	i	-9.7
COc1ccc2c3c1CN(C(=O)Cc1cccs1)CC3=CC(C)(C)CO2	nt	18.5
CC(C)OCCCNC(=O)c1cc(-c2ccccc2C(F)(F)F)nc2c1cnn2C	nt	19.1
COc1ccccc1C(=O)NC1CCN(c2cc(C(F)(F)F)nc(C)n2)CC1	i	0.0
COCc1ccc2c(c1)c(OC(C)(C)C(=O)NC1CCN(C)CC1)nn2CCC(C)C	35.5µM*	-8.5
O=c1c2c(CO)c(-c3ccccc3)nn2ccn1Cc1ccccc1Cl	?	3.9
SMILES	KDM5B inhibitor	IP6K1 inh
Cc1cc(C(=O)N[C@H]2CCOC[C@H]2C2CCOCC2)cc(C)n1	i	8.2
Cn1ncc2c(C(=O)NCc3cccs3)cc(-c3ccc(C(F)(F)F)cc3)nc21	nt	-5.2
CC(C)c1nc2cc(NC(=O)c3n[nH]c(=O)c4ccccc34)ccc2o1	i	nt
COc1ccccc1-c1ccc(CN2CCC(NC(=O)c3ccc(Cl)cc3)C2)cc1 (stereo not drawn)	nt	2.4
COCc1cc(N2CCc3onc(-c4cccc5ccccc45)c3C2)ncn1	28.2µM*	11.8
O=C(Cc1ccc(F)cc1)NCCn1ccn2nc(-c3ccc(F)cc3)cc2c1=O	i	-4.6
CNC(=O)c1cc(-c2ccc(OC)nc2)cc2c1OCCN2Cc1cccnc1	28.2µM*	-21.4
CCOC(=O)c1cccc(Nc2nc3ccccc3nc2NS(=O)(=O)c2ccccc2)c1	i	nt
O=C(N[C@@H]1CN(c2ncccn2)C[C@H]1CO)c1ccoc1	12.6µM*	7.3
Cc1nc2cnccn2c1C(=O)NCc1ccc(C(F)(F)F)cc1	nt	3.8
Cc1ccc(-c2nc(N)sc2CC(=O)OCC(=O)N(CCC#N)c2ccc(F)cc2)cc1	i	nt
O=C(Cn1nc2c(cc1=O)CCCCC2)N1CCC(c2ccccc2)CC1	i	4.8
COc1ccc(OC2CCN(C(C)=O)CC2)c(C(=O)NC(C)c2cn(C)nc2C)c1 (stereo not drawn)	31.6µM*	24.3
O=c1cc(N2CCOCC2)oc2c(NCc3ccc(F)cc3)nccc12	35.5µM*	-2.2
COc1ncccc1-c1nccc2c(=O)cc(N(C)C)oc12	35.5µM*	-5.3
CCc1ccc(CNC(=O)c2cc3c(N4CCSCC4)nc(C)cn3n2)cc1	31.6µM*	5.8
O=C1COCC2(CN1Cc1cccc(OC(F)(F)F)c1)CN(c1ccccn1)C2	?	3.9
Cc1ccc(C)c(S(=O)(=O)N2c3ccccc3CC2c2nc(C(C)C)no2)c1 (stereo not drawn)	nt	5.3
O=C1CO[C@H]2CN(c3ncccn3)C[C@H]2N1Cc1ccncc1	39.8µM*	-1.3
CCOc1ccc2nc(N(Cc3cccnc3)C(=O)C3=COCCO3)sc2c1	i	nt
COc1ccc(-c2noc(CC3CCN(C(=O)CCc4ccccc4)CC3)n2)cc1	i	8.1
O=C(CC[C@@H]1CNC(=O)[C@@H]2C[C@H](NCc3ccccc3)CN12)NCc1ccccc1	i	-1.3
Cc1ccc2[nH]c(C)c(CC(=O)NC(C)c3ccc(C)o3)c2c1 (stereo not drawn)	i	nt
O=C1[C@H]2CN(Cc3ccc(Cl)cc3)C[C@H]2C(=O)N1CCc1ccccc1	i	-2.4
Cc1ccc(C(=O)Nc2sccc2C#N)s1	i	nt
SMILES	KDM5B inhibitor	IP6K1 inh
Cc1cccc(-c2noc([C@@H]3Cc4nc[nH]c4CN3C(=O)NC(C)C)n2)c1	8.91µM*	-4.1
S=C(Nc1cccc2ccccc12)N[C@H]1CO[C@H]2[C@@H]1OC[C@H]2OCc1ccccc1	35.5µM*	3.3
C[C@H]1[C@@H]2[C@@H](O)[C@H]([C@H](C)C(=O)N3CCCC3)CC[C@@]2(C)CC[C@@H]1NC(=O)c1cccc(F)c1	i	-11.1
O=C(NCCN[S+](=O)([O-])c1ccccc1)c1cccc(-c2ccc(C(F)(F)F)cc2)c1	nt	8.8
COc1ccc(-c2onc(C)c2C(=O)NCc2ccccc2C)cc1	?	21.1
CC(C)NC(=O)c1cc(Br)cn2ccnc12	39.8µM*	10.6
O=C1COc2ccc(-c3ccc4c(c3)OCO4)nc2CN1Cc1ccc(F)cc1	35.5µM*	-1.4
O=C(Nc1ccc(F)c(F)c1)c1ccc2ccccc2n1	i	nt
Cc1nnc2n1CCC(NC(=O)c1cnccn1)CC2 (stereo not drawn)	i	-7.6
Cc1ccc2c(=O)cc(C(=O)Nc3ccc(S(=O)(=O)N(C)c4ccccc4)cc3)oc2c1	i	nt
COc1cc(F)ccc1-c1nccc2c(=O)cc(N3CCOCC3)oc12	35.5µM*	-16.2
